Screening results deposited in PubChem BioAssay by National Center for Advancing Translational Sciences (NCATS).
Compounds with a hit are over-represented: about 14% of the library has one in this group of screens.
HADH2 inh – HADH2 (human) dehydrogenase inhibition; recombinant HADH2, NADH fluorescence, beta-hydroxybutyryl-CoA; Potency, µM (series often up to 57.1 µM), for inactives: top-dose activity change, negative = inhibition, actives largely listed as inhibitors; 73,000 compounds, 3.4% hits; further: potency means the concentration at half of the fitted maximal effect; on the % scale 0 is the no-effect control and ±100 the full control effect; nearly all actives have a fitted effect of over 60% in size
Target sequence (Q99714 whole entry, looked up, one chain of several): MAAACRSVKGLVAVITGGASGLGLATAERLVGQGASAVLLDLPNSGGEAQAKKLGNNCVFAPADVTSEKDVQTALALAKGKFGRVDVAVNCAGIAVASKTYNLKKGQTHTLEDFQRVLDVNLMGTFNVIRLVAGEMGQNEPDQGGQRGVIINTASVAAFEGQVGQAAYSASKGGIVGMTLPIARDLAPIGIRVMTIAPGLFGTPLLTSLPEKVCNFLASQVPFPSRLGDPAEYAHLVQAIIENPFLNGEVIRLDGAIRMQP
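NADH fluorescence (ex 360/em 450 nm) read every 30 s for 4 min; activity taken as last-minus-first time point difference. Enzyme 20 nM, NAD+ 1 mM, beta-hydroxybutyryl-CoA 90 uM, pH 9.0 Tris buffer.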
HSD17B inh – blocks hydroxysteroid 17-beta dehydrogenase activity; Q99714; recombinant HSD17B10, NADH fluorescence kinetic; Potency, µM (doses to about 57.1 µM), for the others: at the top dose activity change, negative = inhibition, most hits filed as inhibitors; 75,000 compounds, 7.6% hits; AID 893;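 further: the protocol describes HADH2 (HSD17B10) and not the HSD17B4 of the title; potency means the concentration at half of the fitted maximal effect; on the % scale 0 is the no-effect control and ±100 the full control effect; nearly all actives have a fitted effect of over 70% in size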
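20 nM HADH2, pH 9.0 Tris/Tween; cpd preinc 15 min RT; start w/ 1 mM NAD+ + 90 uM b-hydroxybutyryl-CoA; kinetic fluor ex360/em450 q30s x 4 min; delta last-first.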
A350 autofl – compounds fluorescent in Alexa 350 spectral region | 59,000 compounds, 11% hits | Compound autofluorescence, 340/450 nm, Alexa 350 dye-equivalents; hits give high values | max dye-equivalent concentration, M | AID 590; in the data active means max dye-equivalent concentration above about 10 nM; inconclusive means mostly about 1.1 nM to 9.6 nM
AID923 – qHTS Assay for Allosteric/Competitive Inhibitors of Caspase-1: Spectroscopic Profiling in AFC Spectral Region. compound fluorescence, AFC spectral region (405/520 nm). Potency, µM (top dose mostly 57.5 µM), for inactives: at the top dose fluorescence increase, actives largely listed as activators. AID 923, 2007. 75,000 compounds, 1.1% hits; further: potency means the concentration at half of the fitted maximal effect; 0% is about no effect
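Baseline compound fluorescence (AFC region, 405 nm ex/520 nm em) taken from the intercept of kinetic reads with 50 nM caspase-1 and 5 uM Ac-WEHD-AFC; normalized to an on-plate AFC standard curve; compounds titrated up to 57 uM.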
4MU fluor – compounds fluorescent in 4-MU spectral region | 59,000 compounds, 11% hits | compound autofluorescence, 340/450 nm, 4-MU equivalents; hits give high values | max dye-equivalent concentration, M; in the data active means max dye-equivalent concentration above about 10 nM; inconclusive means mostly about 1.1 nM to 9.6 nM
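Compounds in 100 mM Tris, pH 8.0, sat 15 min at room temperature before fluorescence was read at 340 nm excitation/450 nm emission; a per-plate six-point 4-MU standard curve converted signals to dye-equivalent concentration at each compound concentration.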
CRE-bla Fsk – alters forskolin-stimulated CRE reporter signaling in CHO cells; CHO CRE-bla reporter (cAMP response element driving beta-lactamase), forskolin EC10, beta-lactamase ratio; Potency, µM (doses to about 38.2 µM), without a hit: top-dose activity change, negative = inhibition, most hits filed as activators; 71,000 compounds, 2.5% hits; AID 662; active means well fitted activation curve with a large enough effect in the signal ratio, with a control signal flat, not every such curve was filed as active; inconclusive means small, poorly fitted or top-dose-only effect, or effect the other way, or a change in a side signal; the % refers to the signal ratio; further: potency means the concentration at half of the fitted maximal effect; % of control where 0% means no effect
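Forskolin analogue NKH 477 at EC10 stimulated CRE-driven beta-lactamase in CHO cells alongside compound dilution series. Beta-lactamase was measured with CCF4, excitation 405 nm, emission ratio 460/530 nm.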
The depositor's hits bear a star; i = inactive; ? = inconclusive; . = no result shown; ! = not confirmed by another sample; [ ] = remark or other dose. Unless noted, the call rests on the fitted dose curve; in most records, active means well fitted curve in the direction sought with a large enough effect; inconclusive means small, poorly fitted or top-dose-only effect, or another doubt; inactive means no such curve, though single readings can be large; an effect the other way counts as inactive or inconclusive.

SMILES	HADH2 inh	HSD17B inh	A350 autofl	AID923	4MU fluor	CRE-bla Fsk
CCOC(=O)[C@@H](O)Cc1cnc2ccccc2n1	-5%[11.4 µM]	-4%[11.4 µM]	i	1%[11.5 µM]	i	10%[7.6 µM]
CC(=O)Nc1ccc(S(=O)(=O)Nc2nnc(C3CCCCC3)s2)cc1	?	?	i	-3%	i	-1%
COC1=CC(=O)C[C@@H](C)[C@@]12Oc1c(Cl)c(OC)cc(OC)c1C2=O	1%	.	?	.	i	-10%
CC1CCN(CCc2nc3cc(NS(=O)(=O)c4ccccc4)ccc3n2C)CC1	6%	6%	i	-1%	i	8%
COc1ccc(C(C)=O)cc1COC(=O)c1cccc(N(C)C)c1	22%	32µM*	2.7e-08M*	-5%	2.6e-08M*	?
COc1c(O)cc2oc3cc(O)c(CC=C(C)C)c(O)c3c(=O)c2c1CC=C(C)C	-8%	10µM*!	i	-3%	i	?
COc1ccc(OC)c(NC(=O)CSc2nc3c(c(=O)n(C)c(=O)n3C)n2C)c1	-10%	1%	i	-1%	i	2µM*
COc1cc2c(cc1NC(=O)c1ccc3c(c1)OCO3)oc1ccccc12	32µM*	32µM*	3.8e-07M*	-2%	3.9e-07M*	?
COC(=O)c1[nH]c2ccc(Br)cc2c1NC(=O)C(C)N1CCN(C2CCCCC2)CC1 (stereo unspecified)	11%	-15%	i	0%	i	-8%
COc1ccc(NC(=O)c2cc(CC(C)C)on2)cc1OC	1%	-2%	.	-2%	.	5%
CC(C)(Oc1ccc(Cl)cc1)C(=O)N1CCN(c2ccccn2)CC1	-6%	25µM*	.	0%	.	-8%
COc1ccc(NC(=O)CSc2nc3ccccc3c(=O)n2CCNC(C)=O)c(OC)c1	15%	3%	?	-1%	i	?
O=C(O)[C@@H]1Cc2c([nH]c3ccccc23)[C@@H](CCCCO)N1	-4%[11.4 µM]	0%[11.4 µM]	2.5e-08M*	1%[11.5 µM]	2.1e-08M*	8%[7.6 µM]
CC1=CC(c2ccccc2)n2nc(N3C(=O)C4CC=CCC4C3=O)nc2N1 (stereo unspecified)	.	.	1.4e-07M*	.	1.2e-07M*	.
NC(=O)/C(=N\O)c1ccccc1	.	.	i	.	i	.
CCN1CCN(C(=O)c2cc3cc4cc(OC)ccc4nc3s2)CC1	11%	25µM*	1.3e-07M*	6%	1.3e-07M*	?
O=c1ccc2c(OCCCCc3ccccc3)c3ccoc3cc2o1	?	?	3.2e-08M*	-2%	2.4e-08M*	?
O=C(O)c1ccccc1NC(=O)C1CCCO1 (stereo unspecified)	3%	-4%	i	0%	i	-10%
CCc1nc2ccccc2n1Cc1cc(=O)n2cc(C)ccc2n1	?	32µM*	2.8e-08M*	0%	2.1e-08M*	?
CCSc1nc2ccccc2n1Cc1nc(N)nc(N(C)C)n1	4%	-1%	i	-1%	i	?
CCOc1ccc2nc(-c3ccccc3)[nH]c2c1	?	25µM*	1.4e-08M*	1%	1.4e-08M*	24%
Nn1c(SCC(=O)Nc2ccc3c(c2)OCCO3)nnc1-c1ccccn1	15%	3%	i	-1%	i	-26%
CCc1nc(N2CCOCC2)c(C#N)c2c1CCCC2	.	.	7.1e-08M*	.	5.9e-08M*	.
CCOC(=O)c1sc2nc(N3CCOCC3)c3c(c2c1N)CC(C)(C)N(C)C3	26%	25µM*	.	13%	.	11%
O=C(NCCN1CCOCC1)c1noc2c1CCc1ccccc1-2	-7%	0%	i	0%	i	-8%
SMILES	HADH2 inh	HSD17B inh	A350 autofl	AID923	4MU fluor	CRE-bla Fsk
CCn1c(C(=O)OC)cc2c1ccn2-c1ccc(F)cc1	?	?	i	2%	i	?
CSc1ncnc2nc[nH]c12	32µM*	?	.	11%	.	13µM*
CCC(C)(C(=O)NC1CCCC1)N(CC1CCCO1)C(=O)CNC(=O)c1ccccc1 (stereo unspecified)	0%	0%	i	0%	i	12%
C[C@@]12CC(=O)[C@@H]3[C@@H](CCC4=CC(=O)CC[C@]43C)[C@@H]1CC=C2CC(=O)O	7%[11.4 µM]	4%[11.4 µM]	i	0%[11.5 µM]	i	-4%[7.6 µM]
Cc1cn(C2CCC(CO)O2)c(=O)[nH]c1=O (stereo unspecified)	.	-4%	.	0%	.	.
NC(=O)c1sc2nc3c(c(-c4cccs4)c2c1N)CCCC3	-17%	-20%	1.2e-08M*	5%	?	?
CC(=O)OC1c2ccccc2C(=O)N1c1ccccc1C (stereo unspecified)	5%	6%	.	-2%	.	-5%
Cc1sc2nc3n(c(=O)c2c1C)Cc1ccccc1-3	0%	?	1.5e-07M*	1%	1.2e-07M*	-1%
CCc1nc(N2CCCC2)c(C#N)c2c1CCCC2	.	.	1.8e-07M*	.	1.7e-07M*	.
O=C(Nc1cccc(NC(=O)c2ccc(-c3cccc(Br)c3)o2)c1)c1ccco1	?	32µM*	1.9e-08M*	2%	1.7e-08M*	7%
CC[N+](C)(CC)CCN1C(=O)c2ccccc2S1(=O)=O	-4%[11.4 µM]	11%[11.4 µM]	i	0%[11.5 µM]	i	2%[7.6 µM]
CCOC(=O)C1Cc2c([nH]c3ccccc23)CN1 (stereo unspecified)	-2%	?	4.6e-08M*	2%	3.5e-08M*	?
COc1cc(-c2nc(S(=O)(=O)c3ccc(C)cc3)c(N3CCOCC3)o2)cc(OC)c1OC	15%	-10%	i	-1%	i	1µM*
Cc1ccc(S(=O)(=O)Nc2ccc3c(c2)nc2n3CCN(Cc3ccccc3)C2)cc1	8%	?	?	11%	?	?
CC(=O)C1=C(O)C(=O)N(CCN2CCOCC2)C1c1ccc(N(C)C)cc1 (stereo unspecified)	9%	5%	i	2%	i	-1%
O=C(CC1(O)C(=O)Nc2cc(Cl)cc(Cl)c21)c1ccncc1 (stereo unspecified)	8%	-4%	4.9e-08M*	1%	4.8e-08M*	?
COc1ccc2oc(=O)c(C(=O)N3CCN(c4ccccc4C)CC3)cc2c1	13%	?	2.6e-08M*	3%	2.4e-08M*	-11%
